NTR1 ag = agonists of human neurotensin receptor NTR1; P30989; NTR1-U2OS beta-arrestin-GFP spot imaging, agonist mode; AID 493036; actives 0.17% (n = 330,000); activation, % at 20 µM;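 active = activation at or above 40% of the spot to cytoplasm intensity ratio, with at least 20 cells analyzed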;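 note: 0% = DMSO without peptide and 100% = 100 nM NTR1 peptide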
Target sequence (P30989 whole entry, looked up): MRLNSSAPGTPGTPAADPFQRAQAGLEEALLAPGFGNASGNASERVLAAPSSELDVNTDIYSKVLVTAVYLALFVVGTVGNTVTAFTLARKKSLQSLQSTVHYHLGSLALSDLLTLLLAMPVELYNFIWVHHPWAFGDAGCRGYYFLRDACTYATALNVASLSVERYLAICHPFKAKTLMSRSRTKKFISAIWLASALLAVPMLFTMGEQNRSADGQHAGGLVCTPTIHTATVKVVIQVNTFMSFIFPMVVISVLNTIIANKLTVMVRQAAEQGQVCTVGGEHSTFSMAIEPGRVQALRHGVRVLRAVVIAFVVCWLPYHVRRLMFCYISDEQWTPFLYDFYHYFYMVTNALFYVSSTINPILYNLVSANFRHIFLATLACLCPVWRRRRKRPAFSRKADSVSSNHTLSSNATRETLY
V-ATPase pH = regulators of yeast V-ATPase proton transport; S. cerevisiae, pHLuorin cytosolic pH fluorescence; actives 0.37% (n = 350,000); response, % at 10 µM; in the data active = response mostly above about 7.3%, no sharp cut-off; inactive = mostly below about 5.4%; note: actives read high
CRFBP-R2 agonist = CRF-BP/CRF-R2 complex agonism; actives 0.46% (n = 350,000); activation, % at 13.2 µM; HEK293 CRF-R2/CRF-BP, calcium dye fluorescence (FLIPR); percent of saturating CRF peptide response; AID 588473;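 active = activation of at least 50%, plus an integration ratio under a set limit after plate pattern correction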;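 note: plate controls were neutral control wells without compound for no effect and CRF at EC100 for full effect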
CRFR2-BP antag = blocks CRF-induced signaling of the CRF-BP/CRF-R2 complex; actives 0.59% (n = 350,000); HEK293 CRF-R2/CRF-BP, CRF-induced calcium fluorescence; inhibition, % at 11.8 µM;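 active = inhibition of the ligand-induced calcium signal above about 50% at the single tested concentration, limit read from the data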
V-ATPase pH SP = yeast V-ATPase proton transport regulation | shares compounds with V-ATPase pH | S. cerevisiae pHLuorin cytosolic pH | response, % at 10 µM | actives 2% (n = 980); in the data active = response above about 24%;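 note: plate controls were vehicle wells for no effect and positive control wells for full effect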
Starred values were filed as active, the others as inactive; . = no result shown. Rows were chosen to be rich in hits. Some 1.5% of all compounds tested hit in one or more screens of this group.

SMILES	NTR1 ag	V-ATPase pH	CRFBP-R2 agonist	CRFR2-BP antag	V-ATPase pH SP
NNC(=O)c1cc(-c2cccs2)nc2ccccc12	0.2	-102.5	-0.7	-5.5	.
CC(=O)c1c(C)[nH]c(C(=O)NCc2cccc(Cl)c2)c1C	-1.9	9.6*	2.1	-0.9	-1.5
O=C(c1cccc(N2C(=O)c3ccccc3C2=O)c1)N1CCCCCC1	0.8	2.2	-4.5	15.2	.
COc1ccccc1NC(=O)c1ccccc1S(=O)(=O)c1ccccc1[N+](=O)[O-]	-1.2	10.8*	-1.5	5.8	6.2
COCCN(Cc1ccccc1)C(=O)c1c(C)nn(-c2ccccc2)c1C	-1.5	9.2*	0.1	-6.1	-0.2
O=C1CSC(c2ccccc2[N+](=O)[O-])N1c1cccc(F)c1 (stereo unspecified)	1.9	8.3*	-3.1	20.4	8.7
CCCCNC(=S)N1CCN(CC)CC1	-0.3	4.6	2.4	-1.8	.
COc1nc(N(C)C)nc(N(C#N)S(=O)(=O)c2ccc(C)cc2)n1	-0.7	11.0*	-1.9	20.1	-4.4
CCc1ccc2nc3sc(C(=O)N4CCc5ccccc54)c(N)c3cc2c1	14.8	.	.	.	.
CCCNC(=O)CCCN1C(=O)c2ccccc2Sc2ncccc21	0.5	9.0*	2.2	-8.7	4.8
CC1=C(C(N)=O)C(c2cccc(O)c2)n2nc(CCCO)nc2N1 (stereo unspecified)	2.1	7.2*	5.9	-20.6	-1.5
O=C(NC(Cc1ccccc1)C(=O)N1CCN(c2ccccn2)CC1)c1ccco1 (stereo unspecified)	0.3	12.2*	5.0	-5.4	-1.8
Cc1cc(C)c(NC(=S)N(CCCN2CCN(C)CC2)Cc2cccs2)c(C)c1	-0.1	0.2	-1.9	-5.7	.
CCOC(=O)C1CCCN(c2c(NCCCN3CCCC(C)C3)c(=O)c2=O)C1 (stereo unspecified)	-2.3	12.6*	0.8	0.8	-0.6
CCOC(=O)CNC(=O)Cn1cnc2c(nnn2-c2ccc(OC)cc2)c1=O	-1.4	-3.0	0.1	-6.2	.
CC1Cc2ccccc2N1S(=O)(=O)c1cccc(C(=O)NCCCn2ccnc2)c1 (stereo unspecified)	0.7	10.1*	0.2	-11.2	-0.7
CCCNC(=S)N1CCN(C)CC1	-2.5	8.2*	0.1	4.6	-4.8
Cc1cc(C(=O)O)c2ccccc2n1	0.2	16.2*	0.8	24.7	4.2
Cc1cccc(C(=O)Nc2ccnc(-c3ccncc3)n2)c1	2.3	8.5*	-1.8	-18.6	0.4
CC(C)N1CCc2c(sc(NC(=O)c3ccc(C(=O)c4ccccc4)cc3)c2C(N)=O)C1	1.1	-0.9	22.2	-90.4	.
Cc1cc(=O)oc2cc(OCC(=O)NC3(C#N)CCCCC3)ccc12	.	1.6	-0.6	-6.7	.
CC1=C(C(N)=O)C(c2ccc(Cl)cc2)n2nc(CCCO)nc2N1 (stereo unspecified)	0.1	2.5	-1.0	-0.6	.
COc1cc(Br)c(/C=C/c2ccc3cccc(O)c3n2)cc1OC	2.1	2.0	-0.6	6.7	.
OCCNc1nc(Nc2ccccc2OC(F)(F)F)nc(N2CCCC2)n1	3.9	20.5	-1.2	-4.7	.
CC1CCCN(S(=O)(=O)c2cccc(C(=O)NCC3CCCO3)c2)C1 (stereo unspecified)	0.7	0.7	-0.3	-3.3	.
SMILES	NTR1 ag	V-ATPase pH	CRFBP-R2 agonist	CRFR2-BP antag	V-ATPase pH SP
CCOc1ccc(-n2c(SCC(=O)NCc3ccco3)nc3c([nH]c4ccccc43)c2=O)cc1	7.5	10.0*	0.3	78.0*	1.8
CCn1cc(C(=O)N[C@H](C(=O)NCCO)C(C)C)c(=O)c2cc3c(cc21)OCO3	1.4	-3.6	-0.7	-2.0	.
Cc1cc2[nH]c(=O)c(=O)[nH]c2cc1S(=O)(=O)Nc1cccc(F)c1	0.0	-3.0	-0.2	-7.4	.
Cc1ccc(/C=N/NC(=O)Nc2ccccc2)o1	0.7	37.8*	-3.8	16.8	1.3
CC(=O)Nc1ccc(S(=O)(=O)N2CCC(c3nc4c(nnn4Cc4ccccc4Cl)c(=O)[nH]3)CC2)cc1	0.0	0.8	-0.5	5.0	.
CN(C)CCC(=O)c1ccc(F)cc1	2.2	1.0	0.7	5.6	10.9
N#C/C(C(N)=O)=C1/CCc2ccccc2N1	0.4	12.8*	-4.8	11.7	3.5
COc1ccc(/C=N/NC(=O)c2ccoc2C)cc1CN1CCN(c2ccc(F)cc2)CC1	1.4	1.9	-1.4	0.2	.
COC(=O)c1ccc(CNC(=O)c2ccc3c(c2)S(=O)(=O)N=C2CCCCCN23)cc1	1.3	10.9*	0.3	-7.1	-1.1
CCCSCCCNC(=O)c1ccc(C)c(NC(=O)C2=C(C)OCCS2)c1	3.0	-3.9	-0.7	1.7	.
CCOC(=O)Cc1nc2ccccc2n(CC#N)c1=O	-0.1	0.6	-0.1	7.2	-53.3
CCN(CC)CCC(=O)c1ccc(F)cc1	3.4	-1.9	-0.3	-9.1	.
Cc1cccc(N2CC(O)(c3cccs3)[N+]3=C2CCCCC3)c1 (stereo unspecified)	1.0	0.9	1.9	-7.3	.
O=C(CCCCCNC(=S)Nc1ccccc1)C[N+](=O)[O-]	0.9	1.6	-0.4	-10.3	.
COc1cc(Cl)ccc1OCc1cc(C(=O)NCCCN2CCCC2=O)no1	1.4	3.9	1.9	14.2	.
O=S1(=O)C=C(SCCN2CCCCC2)c2ccccc21	-0.6	-2.4	0.2	-7.4	2.7
COc1ccc(CNC(=S)NCc2ccc(OC)cc2)cc1	-0.7	7.1*	-6.4	17.7	-1.1
CCc1ccc(/C(C)=N/NC(=O)CNC(=O)/C=C/c2ccco2)cc1	0.6	24.7*	0.6	7.3	0.2
O=C(Nc1ccc(F)cc1)c1cc(-c2ccncc2)nc2c(Cl)cccc12	3.5	-8.4	-1.1	-16.9	.
Cc1ccc(S(=O)(=O)N2CCN(C(=O)COC(=O)CCOc3cc(C)ccc3C)CC2)cc1	5.9	10.1*	0.2	15.3	2.1
COc1ccccc1NC(=O)c1ccc(COc2ccccc2OC)cc1	0.6	10.3*	-1.2	16.4	0.8
O=C(C1CCN(c2nc(-c3ccccc3)nc3c2CCC3)CC1)N1CCC(O)CC1	1.1	11.3*	0.5	4.9	-0.8
O=C(Nc1nc(N2C(=O)c3ccccc3C2=O)n(-c2ccccc2)n1)c1ccccc1	1.4	-0.2	-0.1	-16.0	.
Cc1onc(-c2ccccc2)c1C(=O)c1c[nH]c(C(=O)NCc2ccncc2)c1	-1.1	10.8*	1.5	-2.0	2.4
CCc1nnc(NC(=O)CCC(=O)N2CCC(Cc3ccccc3)CC2)s1	0.8	-0.8	-0.5	-4.3	.
CCOc1ncccc1C(=O)Nc1nc(C(C)(C)C)cs1	5.0	9.4*	-0.7	-0.8	-0.2
Cc1ccc(CN2CCNC(=O)C2CC(=O)N(C)C2CCCCC2)cc1 (stereo unspecified)	1.8	-0.4	-4.9	-28.1	.
CCC(C(=O)OCC(=O)NCc1ccc2c(c1)OCO2)c1ccccc1 (stereo unspecified)	-1.0	2.6	0.9	2.2	.
Cn1nc2c3cc(F)ccc3n(Cc3ccc(F)cc3)cc-2c1=O	-0.7	-0.3	-0.9	-13.2	.
